The record followed here is the supplement of paper PMC10105736.

What all share (assay): MAPPIT interaction score (arbitrary units); higher = stronger binary interaction signal, active = hit call of the paper
For experiment [1], the target named is CycG. The conditions noted are these: MAPPIT configuration: N-N; pair source set: Finley_Y2H.
The target of experiment [2] is c-cup. The conditions noted are these: MAPPIT configuration: N-N; pair source set: Finley_Y2H.
The target of experiment [3] is ix. The settings on record: MAPPIT configuration: N-N; pair source set: Finley_Y2H.
Experiment [4] addresses Cpr62Ba. The conditions noted are these: pair source set: RRS.
Experiment [5] deals with Dhod. The conditions noted are these: MAPPIT configuration: N-N; pair source set: Curagen_high_conf.
The target of experiment [6] is cindr. The conditions noted are these: MAPPIT configuration: N-N; pair source set: Lit-BM-16.
The target in experiment [7] is Dfd. The conditions noted are these: MAPPIT configuration: N-N; pair source set: Finley_Y2H.
In experiment [8] the target is Cpr56F. The conditions noted are these: MAPPIT configuration: N-N; pair source set: Finley_Y2H.
Experiment [9] concerns the target Dif. The settings on record: pair source set: Lit-BM-16.
For experiment [10], the target named is Deaf1. The conditions noted are these: MAPPIT configuration: N-N; pair source set: screen_1.

A number with no mark means an inactive call.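 How the source made its calls: active = MAPPIT score above the 99th percentile of random reference set scores in the same batch; inactive = at or below it.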
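Further: HEK293T cells with Epo stimulation, STAT-responsive firefly luciferase reporter, fold induction versus unstimulated cells divided by the larger fold induction of two negative controls lacking either bait or prey.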

B1: mldr (protein)
chain: MYNLRLLRNLLPIAGHAHPRWLASQHKRRPQPGSLPADRLDQLRSDLFERRHELSGAEWTEVRRSLVDGYKHINGHNVDAVILGVCSAPNQLSLAKSYVEFLRSRGSKPNAATLGRLLRVYNAAYHERPLSEAEQSEILQICRSLQAEHETLDASSCENVIHGLVATSGDDWQRGLPLLEMMKVTSTPSVAAYSALAEKAFSVATPEQELAWRLLEEMATARKPPKCEVYLALLNRLANETAQLPAQLSLLLQFLERHEILVSQRVAIRLQELSSQVPQLLHTRTTHLGGLGKCQSCQQHLQPVAISDEEFRQLSECFLERVLIRRDVFQRSTPEEVARFKKFVEKTAPYDCVIDGLNVAYSTGTKKTPQQLAKLVATVVRHFREQDKRVLVLGREHMRNWSKQAMHYVHCNASLFLTSNLSHDDPFLLYATLRSGQETDFFSRDLMRSHAFHLGTELKPIFRRWQQEHQFSLVTQTQTGQIIVKEPVRHRLCAHQVADTWHVPYCAQYTPHPTDSFEVPANWLCIQMKEQTIPATKTKTKTTR
As to B1, the MAPPIT interaction score in [1] was -0.0303; in [2] it was -0.00733; in experiment [3], 0.483.

B2: Aladin (protein)
chain: MAALSNLKQCPPFSTLPDLALRHNHIPELERYPQINLNSELLANPAGQRYYGGQSFVSVNEGVLKRIARSFFNGGFWKTLEEARSPETREQAPLIAQAGDLIAQFLGLATGLRILPHTQQLSAERIAQFVETRDWLNSDVRYLAWNQHFFCLAVAGVDDVVRIYTKSSSATTATVLKSPSQTQITCMAWRPLCASEIVIGCRQGLCFWEVDSTLHLGRTNAPSEIFKYPNNLPITSMQWNKDGTQLATASIGDRSIIIWQPDTGMMQPLKRLGPPGSLLKWSPDNDWLFAATVDRVFRVWNCHQQWTTERWVCGPGGYVQTACWSPCGRFLLFVSSAEPILYRLQFVQQSLLSSSADEKEILPIADLNACSIDANRTLVGGPAQQLAWDPHGNYLVVTFKATNCIAVFRTFIQKFDLQISAAYYLSGETAAEHPSFICFQPLYEDNDRSVLTIAWSSGRIQYYAFD
For B2, in [1], the MAPPIT interaction score was -0.0444.

B3: Rad60 (protein)
chain: MSDDDCDIFSAARKRIPEIALPKNPYNLGNDSFSKEVDYDFIEDLPKKSTKTGKRKNPAATRKNPPKSQDDASPPKQAEHKAVEPEEDMRTERSLSPVSLLILEMEKKNGQQSDVEKHAKENDVGPVARRTRSSLNRSEMAPPPVSPTVEVPTQTKPKKRGQKKRTSLTTTTSNSASMEVSLPSIVGQNNEHISRRWTLAEVAARSKVVDSIDLVSAVAPRVEGFVNLDSEDEGEKEAPPVVEEENIFDNDNPTIEVALSWLGEIQIYKLRQHQKFKHLFKELASRNGIDENDITVDMYYNFVGPEDTPHSIGLKSFHTLTGHPTKSHNNNNVAAKIDYNPEALCRKPKKFQVKVQADKWKHPLVIPMKKTDNFKIIFIKCAEELNCDPRTIKLFFDGDLLDPNDTPNNQDMEGNEVIDLKIKA
As for B3, the MAPPIT interaction score in experiment [4] (MAPPIT configuration: N-C) was -0.181; in experiment [4] (MAPPIT configuration: N-N) it was 1.45.

B4: bsk (protein)
chain: MTTAQHQHYTVEVGDTNFTIHSRYINLRPIGSGAQGIVCAAYDTITQQNVAIKKLSRPFQNVTHAKRAYREFKLMKLVNHKNIIGLLNAFTPQRNLEEFQDVYLVMELMDANLCQVIQMDLDHDRMSYLLYQMLCGIKHLHSAGIIHRDLKPSNIVVKADCTLKILDFGLARTAGTTFMMTPYVVTRYYRAPEVILGMGYTENVDIWSVGCIMGEMIRGGVLFPGTDHIDQWNKIIEQLGTPSPSFMQRLQPTVRNYVENRPRYTGYSFDRLFPDGLFPNDNNQNSRRKASDARNLLSKMLVIDPEQRISVDEALKHEYINVWYDAEEVDAPAPEPYDHSVDEREHTVEQWKELIYEEVMDYEAHNTNNRTR
As to B4, the MAPPIT interaction score is 1.59 in [5] and 0.0365 in experiment [6].

B5: eIF3i (protein)
chain: MRPLMLQGHERSITQIKYNREGDLLFSCSKDQKPNVWYSLNGERLGTYDGHQGAVWCLDVDWESRKLITGAGDMTAKIWDVEYGTVIASIPTKSSVRTSNFSFSGNQAAYSTDKAMGQSCELFLIDVRNADSSLSEQEPTLRIPMTESKITSMLWGPLDETIITGHDNGNIAIWDIRKGQKVVDSGTDHSAGINDMQLSKDGTMFVTASKDTTAKLFDSESLMCLKTYKTERPVNSAAISPIMDHVVLGGGQDAMEVTTTSTKAGKFDSRFFHLIYEEEFARLKGHFGPINSLAFHPDGKSYASGGEDGFVRVQTFDSTYFENIFE
B5: the MAPPIT interaction score in experiment [7] was 0.00823.

B6: Uro (protein)
chain: MFATPLRQPAAANHQTPKNSAGMDEHGKPYQYEITDHGYGKDAVKVLHVSRNGPVHAIQEFEVGTHLKLYSKKDYYQGNNSDIVATDSQKNTVYLLAKKHGIESPEKFALLLARHFINKYSHVEEAHVHVEAYPWQRVCQEETRTNVNGKCENGVQGNCDFSSIDNRSLHNHAFIFTPTALHYCDVVIRRTDPKQTVITGIKGLRVLKTTQSSFVNFVNDEFRSLPDQYDRIFSTVVDCSWEYSDTENLDFLRAWQTVKNIIIRNFAGDPQVGVSSPSVQHTLYLSERQVLDVLPQVSVISMTMPNKHYFNFDTKPFQKIAPGDNNEVFIPVDKPHGTIYAQLARKNINSHL
With B6, the MAPPIT interaction score in [8] is -0.112.

B7: Rel (protein)
chain: MNMNQYYDLDNGKNVMFMNDASSTSGYSSSTSPNSTNRSFSPAHSPKTMELQTDFANLNLPGGNSPHQPPMANSPYQNQLLNNGGICQLGATNLINSTGVSFGVANVTSFGNMYMDHQYFVPAPATVPPSQNFGYHQNGLASDGDIKHVPQLRIVEQPVEKFRFRYKSEMHGTHGSLNGANSKRTPKTFPEVTLCNYDGPAVIRCSLFQTNLDSPHSHQLVVRKDDRDVCDPHDLHVSKERGYVAQFINMGIIHTAKKYIFEELCKKKQDRLVFQMNRRELSHKQLQELHQETEREAKDMNLNQVRLCFEAFKIEDNGAWVPLAPPVYSNAINNRKSAQTGELRIVRLSKPTGGVMGNDELILLVEKVSKKNIKVRFFEEDEDGETVWEAYAKFRESDVHHQYAIVCQTPPYKDKDVDREVNVYIELIRPSDDERSFPALPFRYKPRSVIVSRKRRRTGSSANSSSSGTESSNNSLDLPKTLGLAQPPNGLPNLSQHDQTISEEFGREKHLNEFIASEDFRKLIEHNSSDLEKICQLDMGELQHDGHNRAEVPSHRNRTIKCLDDLFEIYKQDRISPIKISHHKVEKWFIEHALNNYNRDTLLHEVISHKKDKLKLAIQTIQVMNYFNLKDVVNSTLNADGDSALHVACQQDRAHYIRPLLGMGCNPNLKNNAGNTPLHVAVKEEHLSCVESFLNGVPTVQLDLSLTNDDGLTPLHMAIRQNKYDVAKKLISYDRTSISVANTMDGNNALHMAVLEQSVELLVLILDAQNENLTDILQAQNAAGHTPLELAERKANDRVVQLLKNVYPEKGELAMTWIPCKVKEEIDSSSDESSDAGQLEIKSEEMDIETKDEDSVELDLSSGPRRQKDESSRDTEMDNNKLQLLLKNKFIYDRLCSLLNQPLGHGSDPQDRKWMQLARQTHLKQFAFIWLGAEDLLDHVKRKGASVEFSTFARALQAVDPQAYALLVNPT
B7: the MAPPIT interaction score in [9] (MAPPIT configuration: N-C) is 3.09; in experiment [9] (MAPPIT configuration: N-N), 1.57.

B8: Clamp (protein)
chain: MEDLTKNIIFTNAINGQPATIQYQTADGTILKQPKIEGQKTEQQPTFYYTTNGNGGTVNLAQLATTDDNKTCYIAQPVGGYNYALVNGMPLNQGAALGIATVDAQGRIQIVNQNKPIAANTISNISFKCDVCSDMFPHLALLNAHKRMHTDGEQQQQQQHNAQAGGDSIAVVSAQGLVQAQNIIGNGQMGQIQIVSSDTLEPVQQSVMQQQQHESKASKCINCGSSMLQQSKRKGPKQVRCESCMQAEQTAQQQQQLFVAQDGQMAHPVQIISTTPQAQAQLQQIVAAQTGGTTPKREASSGSGHHPVKKRNSQQMTKCQKCNGSGVVLVGQHSHASHSGVGGSVKQSVTVKTENPSKPFSCNICGGLFSRYSSLWSHKKLHSGEKNYKCSICGLAFAKAVYLKNHARIHTGEKPYKCQTCGMQFSQSPHLKNHERTHSGERPYVCGVCDKGFARHATLWNHRRIHTGEKPYKCEICGSAFSQAAHLKNHAKVHSGEKPYKCEICSAAFADRFALKRHRGIHQKYGQTAPRQTSSDGMIVHKQEIPDMEDEAQQEVIIGGL
With B8, the MAPPIT interaction score in [10] is 0.235.
